{"source": "PubChem BioAssay AID763", "about": "(NMMLSC, 2007)", "note": "Values without a mark were called inactive. Activity calls are given as the source filed them. The rule behind the calls is not given here."}
{"biological_target": "fMet-Leu-Phe receptor (Homo sapiens) (UniProt P21462)", "sequence (P21462 whole entry, looked up)": "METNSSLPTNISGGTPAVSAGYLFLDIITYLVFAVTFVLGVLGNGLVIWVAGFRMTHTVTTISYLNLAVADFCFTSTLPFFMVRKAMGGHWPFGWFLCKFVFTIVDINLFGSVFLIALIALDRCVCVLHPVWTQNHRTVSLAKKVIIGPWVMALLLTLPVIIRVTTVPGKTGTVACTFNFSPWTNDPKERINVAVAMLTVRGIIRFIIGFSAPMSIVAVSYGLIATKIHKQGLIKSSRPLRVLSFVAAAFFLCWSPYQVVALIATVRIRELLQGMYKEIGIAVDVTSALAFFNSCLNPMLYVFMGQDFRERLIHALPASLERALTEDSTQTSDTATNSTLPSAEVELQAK", "test": "human FPR1 ligand displacement single-point test – cell-based, single concentration, selectivity assay for FPRL1 ligand SAR project, SAR follow-up (AID 763)", "conditions": "FPR1-expressing cells, fluorescent ligand binding inhibition, active compounds read high; at 5.4 µM unless noted"}
{"molecule": "O=C(N1CCN(c2nc(-c3ccccc3)c3cc([N+](=O)[O-])ccc3n2)CC1)C(F)(F)F", "inhibition": "-1.2% [at 5.2 µM]"}
{"molecule": "Fc1ccc(-c2cc(C(F)(F)F)nc(N3CCN(c4ccccc4)CC3)n2)cc1", "inhibition": "-1% [at 5.5 µM]"}
{"molecule": "COc1ccc(-c2cc(C(F)(F)F)nc(N3CCN(c4ccc(F)cc4)CC3)n2)cc1OC", "inhibition": "-1.4% [at 4.8 µM]"}
{"molecule": "CC(=O)N1CCN(c2nc(-c3ccccc3)c3cc(Cl)ccc3n2)CC1", "inhibition": "2.2% [at 6.1 µM]"}
{"molecule": "COc1ccc(C2CC(=O)c3cnc(N4CCN(Cc5ccc6c(c5)OCO6)CC4)nc3C2)c(OC)c1", "note": "(stereo unspecified)", "inhibition": "-4.7% [at 4.4 µM]"}
{"molecule": "COc1ccc(-c2cn3cccnc3n2)cc1NC(=O)c1ccc(Br)cc1", "inhibition": "-0.1% [at 5.3 µM]"}
{"molecule": "O=C(c1ccc(Cl)cc1)N1CCN(c2nc(-c3ccccc3)c3ccccc3n2)CC1", "inhibition": "-1.9% [at 5.2 µM]"}
{"molecule": "O=C(O)CCC(=O)N1CCN(c2nc(-c3ccccc3)c3cc([N+](=O)[O-])ccc3n2)CC1", "inhibition": "-0.6% [at 5.1 µM]"}
{"molecule": "COc1ccc(-c2cn3cccnc3n2)cc1NC(=O)CCc1ccccc1", "inhibition": "6.4% [at 6 µM]"}
{"molecule": "O=C(O)CCCC(=O)N1CCN(c2nc(-c3ccccc3)c3ccccc3n2)CC1", "inhibition": "-2.1% [at 5.5 µM]"}
{"molecule": "CCOC(=O)N1CCN(c2nc(-c3ccccc3)c3cc(C)ccc3n2)CC1", "inhibition": "-2.1% [at 5.9 µM]"}
{"molecule": "Cc1c(-c2cccc(NC(=O)C(C)(C)C)c2)nc2ncccn12", "inhibition": "4.9% [at 7.2 µM]"}
{"molecule": "Clc1ccccc1N1CCN(c2nc(-c3ccccc3)c3cc(Br)ccc3n2)CC1", "inhibition": "2.1% [at 4.6 µM]"}
{"molecule": "COc1ccc(-c2cn3cccnc3n2)cc1NC(=O)c1ccc(C(F)(F)F)cc1", "inhibition": "3.7%"}
{"molecule": "COc1ccc(-c2cc(C(F)(F)F)nc(N3CCN(c4ccccc4)CC3)n2)cc1OC", "inhibition": "54.8% [at 5 µM] (active)"}
{"molecule": "COc1ccc(-c2cn3cccnc3n2)cc1NC(=O)c1ccc(Br)o1", "inhibition": "0.9%"}
{"molecule": "COc1ccccc1N1CCN(c2nc(-c3ccc(F)cc3)cc(C(F)(F)F)n2)CC1", "inhibition": "-1.1% [at 5.1 µM]"}
{"molecule": "O=C(O)CCCC(=O)N1CCN(c2nc(-c3ccccc3)c3cc(Br)ccc3n2)CC1", "inhibition": "-1.2% [at 4.6 µM]"}
{"molecule": "O=C1CC(c2ccco2)Cc2nc(N3CCN(Cc4ccccc4)CC3)ncc21", "note": "(stereo unspecified)", "inhibition": "5.5% [at 5.7 µM]"}
{"molecule": "O=C(N1CCN(c2nc(-c3ccccc3)c3ccccc3n2)CC1)C(F)(F)F", "inhibition": "5.9% [at 5.8 µM]"}
{"molecule": "CCC(=O)Nc1cccc(-c2cn3cccnc3n2)c1", "inhibition": "-0.2% [at 8.3 µM]"}
